PubChem BioAssay AID1347420 (Sanford-Burnham Center for Chemical Genomics, 2020)
Screen size: about 1,300 compounds; about 980 (75%) were called active. Inconclusive results (about 4%) are left out. The list shows a part of the results.

Target: Sulfhydryl oxidase 1 (Homo sapiens) (UniProt O00391)
Experiment: QSOX1 enzyme inhibitors, primary screen, biochemical, HyperBlu H2O2 luminescence, HTS (AID 1347420); further: values above 100% were filed as inconclusive
Conditions: recombinant QSOX1, HyperBlu H2O2 luminescence; at 12.5 µM; active compounds read high; active = any value above zero

Chain of Sulfhydryl oxidase 1 (Homo sapiens) (O00391 whole entry, looked up): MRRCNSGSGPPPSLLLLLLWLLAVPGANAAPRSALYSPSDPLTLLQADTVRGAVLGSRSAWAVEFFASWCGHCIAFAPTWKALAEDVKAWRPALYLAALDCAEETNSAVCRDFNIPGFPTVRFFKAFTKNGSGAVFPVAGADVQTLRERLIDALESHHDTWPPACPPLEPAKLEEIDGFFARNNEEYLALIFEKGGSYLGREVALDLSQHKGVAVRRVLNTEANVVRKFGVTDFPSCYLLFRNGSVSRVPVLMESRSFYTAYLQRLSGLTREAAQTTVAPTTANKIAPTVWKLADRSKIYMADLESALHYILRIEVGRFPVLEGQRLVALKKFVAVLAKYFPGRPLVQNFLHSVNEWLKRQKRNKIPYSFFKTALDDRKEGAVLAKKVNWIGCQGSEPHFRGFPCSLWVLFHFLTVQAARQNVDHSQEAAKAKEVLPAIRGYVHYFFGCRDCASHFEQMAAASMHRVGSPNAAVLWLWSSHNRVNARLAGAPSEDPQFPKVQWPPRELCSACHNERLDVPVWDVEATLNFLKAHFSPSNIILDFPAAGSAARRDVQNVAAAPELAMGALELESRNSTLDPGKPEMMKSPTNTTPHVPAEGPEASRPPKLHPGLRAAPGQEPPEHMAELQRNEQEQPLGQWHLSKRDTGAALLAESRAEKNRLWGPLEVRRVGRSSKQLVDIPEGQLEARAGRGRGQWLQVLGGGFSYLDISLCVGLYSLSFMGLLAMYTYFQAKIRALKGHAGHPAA

Row | Structure (SMILES) | inhibition
1 | Clc1ccc(N2CCN(Cc3c[nH]c4ncccc34)CC2)cc1 | 12.6% (active)
2 | CCN(c1nc(N)c(C(=O)N=C(N)N)nc1Cl)C(C)C | 22.6% (active)
3 | O=c1cc(-c2ccccc2)[nH]c2nc(Cl)ccc12 | 2.9% (active)
4 | CN(Cc1cnc2nc(N)nc(N)c2n1)c1ccc(C(=O)N[C@@H](CCC(=O)O)C(=O)O)cc1 | 3.6% (active)
5 | CC(C)C(=O)c1c(C(C)C)nn2ccccc12 | 12.7% (active)
6 | CC(=O)N1CCN(c2ccc(OC[C@H]3CO[C@](Cn4ccnc4)(c4ccc(Cl)cc4Cl)O3)cc2)CC1 | 56.3% (active)
7 | CCOC(=O)N1CCC(=C2c3ccc(Cl)cc3CCc3cccnc32)CC1 | 13.2% (active)
8 | Cc1nc(N=Nc2ccc(C(=O)O)cc2)c(COP(=O)(O)O)c(C=O)c1O | 14.2% (active)
9 | O=C(O)Cc1ccc(O)c(O)c1 | 52.8% (active)
10 | Nc1cc(=O)[nH]c(N)n1 | 11.6% (active)
11 | CNCCCC1c2ccccc2C=Cc2ccccc21 | 3.6% (active)
12 | Nc1cc(Cl)c(NC2=NCCN2)c(Cl)c1 | 23.9% (active)
13 | CC(=O)N[C@@H](CS)C(=O)O | 43.1% (active)
14 | CCCCNc1c(C(=O)OCC)c(C)nc2c1cnn2CC | 12.7% (active)
15 | CN(C)CCCc1cc(C(=O)Nc2ccc(-c3ccncc3)cc2)ccc1O | 14.6% (active)
16 | CC(=O)OCC(=O)[C@@]1(O)CC[C@H]2[C@@H]3CCC4=CC(=O)CC[C@]4(C)[C@H]3C(=O)C[C@@]21C | 6.5% (active)
17 | CO/N=C(\C(=O)N[C@@H]1C(=O)N2C(C(=O)O)=C(COC(C)=O)CS[C@H]12)c1csc(N)n1 | 26.2% (active)
18 | COc1cc([C@@H]2c3cc4c(cc3[C@H](O)C3COC(=O)[C@@H]32)OCO4)cc(OC)c1OC (some centres not stated) | 10.7% (active)
19 | c1ccc2nc(C3=NCCN3)ccc2c1 | -4.5% (inactive)
20 | CC(N)=O | 37.1% (active)
21 | COC1(C2=NCCN2)COc2ccccc2O1 (configuration not stated) | 2.6% (active)
22 | Nc1nc2c(ncn2COC(CO)CO)c(=O)[nH]1 | 10.7% (active)
23 | CC(C)(C)NCC(O)COc1cccc2[nH]c(=O)[nH]c12 (configuration not stated) | 14% (active)
24 | CNC(=O)c1cc2c(cn1)[nH]c1ccccc12 | 4.2% (active)
25 | CNC[C@H](O)c1cccc(O)c1 | 17% (active)
26 | CC(C)Cc1ccc([C@H](C)C(=O)O)cc1 | 5.1% (active)
27 | COC(=O)c1c(C)[nH]c(C)c1C(=O)c1ccccc1Cc1ccccc1 | -0.5% (inactive)
